Source: PubChem
Rows were chosen to be rich in hits. Some 2.8% of all compounds tested hit in one or more screens of this group.
PAFAH2 FP inh = PAFAH2 enzyme inhibitors, primary screen, biochemical, fluorescence polarization, human; hit rate 0.99% among 340,000; recombinant PAFAH2, FP-rhodamine activity probe; inhibition, % at 3.39 µM;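 active = inhibition above the mean over all tested compounds plus 3 SD, cut at about 30% in these data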;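 note: inhibitors block probe labeling of enzyme so polarization drops; 0% = enzyme with DMSO and 100% = wells lacking PAFAH2 protein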
PAFAH1B2 inh = PAFAH1B2 enzyme inhibitors, primary screen, biochemical, fluorescence polarization, human; Platelet-activating factor acetylhydrolase IB subunit alpha2 (Homo sapiens), P68402; hit rate 1.2% among 340,000; inhibition, % at 3.39 µM; recombinant PAFAH1B2, FP-rhodamine activity probe;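 active = inhibition above the mean of all tested compounds plus 3 SD, cut at about 24% in these data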;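 note: 0% = enzyme with DMSO and 100% = wells lacking PAFAH1B2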
Target sequence (P68402 whole entry, looked up): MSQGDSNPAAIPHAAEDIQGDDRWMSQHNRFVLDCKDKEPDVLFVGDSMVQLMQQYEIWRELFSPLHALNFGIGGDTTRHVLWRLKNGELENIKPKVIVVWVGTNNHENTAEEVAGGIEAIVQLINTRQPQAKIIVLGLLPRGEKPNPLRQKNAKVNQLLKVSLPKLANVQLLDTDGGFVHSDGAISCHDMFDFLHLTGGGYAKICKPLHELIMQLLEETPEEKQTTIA
PAFAH1B3 inh = PAFAH1B3 enzyme inhibitors, primary screen, biochemical, fluorescence polarization, human; Platelet-activating factor acetylhydrolase IB subunit alpha1 (Homo sapiens), Q15102; AID 492972, 2010; inhibition, % at 3.39 µM; hit rate 0.28% among 340,000; recombinant PAFAH1B3, FP-rhodamine probe;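 active = inhibition above the screen-wide average of all tested compounds plus 3 SD, cut at about 25% in these data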;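 note: 0% = enzyme with DMSO only and 100% = wells lacking PAFAH1B3 protein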
pPAFAH FP inh = pPAFAH enzyme inhibitors, primary screen, biochemical, fluorescence polarization, human. recombinant pPAFAH, FP-rhodamine probe fluorescence polarization. inhibition, % at 3.39 µM. AID 463082, 2010. hit rate 1.5% among 330,000. Platelet-activating factor acetylhydrolase (Homo sapiens), Q13093;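 active = inhibition above the mean inhibition across the screen plus 3 SD, cut at about 25% in these data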;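 note: inhibitors block binding of the rhodamine activity-based probe so polarization drops; 0% = enzyme with DMSO and 100% = wells lacking pPAFAH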
PME-1 primary = PME-1 inhibitors via competitive probe labeling, primary screen, biochemical, fluorescence polarization, FP-Rh probe, HTS. Protein phosphatase methylesterase 1 (Homo sapiens), Q9Y570. recombinant PME-1. inhibition, % at 5.9 µM. hit rate 0.53% among 320,000. AID 2130, 2009;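 active = inhibition above the campaign mean of all compounds plus 3 SD, cut at about 26% in these data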;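 note: competitive labeling of PME-1 active site by serine hydrolase directed probe; 0% = PME-1 with DMSO and 100% = wells lacking PME-1 enzyme; inhibitors block probe labeling so polarization falls and inhibition rises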
Target sequence (Q9Y570 whole entry, looked up): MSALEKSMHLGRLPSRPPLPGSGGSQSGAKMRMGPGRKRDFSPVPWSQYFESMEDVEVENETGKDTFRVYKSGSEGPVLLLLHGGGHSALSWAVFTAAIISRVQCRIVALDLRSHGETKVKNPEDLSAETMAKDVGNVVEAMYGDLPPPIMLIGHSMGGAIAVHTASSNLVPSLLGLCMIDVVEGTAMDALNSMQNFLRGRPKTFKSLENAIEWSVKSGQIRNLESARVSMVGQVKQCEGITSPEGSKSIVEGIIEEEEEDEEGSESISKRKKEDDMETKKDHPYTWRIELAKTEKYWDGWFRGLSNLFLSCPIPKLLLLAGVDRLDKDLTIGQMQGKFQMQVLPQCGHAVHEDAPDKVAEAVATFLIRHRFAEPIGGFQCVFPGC
Fam108B counter = mouse Fam108B serine hydrolase inhibitors, primary screen, counter-screen for RBBP9 inhibitor project, biochemical, fluorescence polarization. AID 1947, 2009. inhibition, % at 9.51 µM. recombinant Fam108B, FP-Rh probe fluorescence polarization. hit rate 0.33% among 300,000;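 active = inhibition above the screen mean inhibition plus 3 SD, computed separately per campaign, cut at about 18% in these data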;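 note: inhibitors lower polarization as less probe binds the enzyme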
The depositor's hits bear a star.

`COc1ccc(S(=O)(=O)Nc2c(C)nn(C)c2C)cc1Br` gave PAFAH2 FP inh -8.8, PAFAH1B2 inh 2.3, PAFAH1B3 inh 6.9 and pPAFAH FP inh 3.9.
Screening CCOc1ccc2oc(C(=O)N(CC)CC(=O)Nc3c(F)cccc3F)c(C)c2c1 returned PAFAH2 FP inh 5.4, PAFAH1B2 inh -6.9, PAFAH1B3 inh -3.2, pPAFAH FP inh 12.9, PME-1 primary 0.4 and Fam108B counter -4.3.
`COc1ccc(NC(=O)N2CCCC(c3nc(-c4ccc(C(C)C)cc4)no3)C2)cc1` (centres undefined) gave PAFAH2 FP inh -8.7, PAFAH1B2 inh 29.6*, PAFAH1B3 inh -6.7, pPAFAH FP inh 20.8, PME-1 primary 2.2 and Fam108B counter 1.1.
COc1ccc([N+](=O)[O-])cc1N(CC(=O)NCCSc1ccc(C)cc1)S(C)(=O)=O was read as PAFAH2 FP inh 8.0, PAFAH1B2 inh 31.4*, PAFAH1B3 inh 3.8, pPAFAH FP inh -7.0, PME-1 primary 3.5 and Fam108B counter -7.7.
`N#CCC(=O)c1sccc1-n1cccc1` gave PAFAH2 FP inh 2.9, PAFAH1B2 inh 11.0, PAFAH1B3 inh 6.5, pPAFAH FP inh 33.6*, PME-1 primary -18.8 and Fam108B counter -1.8.
`O=C1CC(/C=C/c2ccco2)=Nc2ccccc2N1` gave PAFAH2 FP inh 6.8, PAFAH1B2 inh 6.2, PAFAH1B3 inh 9.7, pPAFAH FP inh 26.5*, PME-1 primary 0.7 and Fam108B counter 0.3.
Screening Cc1nn(Cc2ccccc2Cl)c(C)c1C(=O)NCCN1C(=O)S/C(=C\c2ccccc2)C1=O returned PAFAH2 FP inh 7.4, PAFAH1B2 inh -0.1, PAFAH1B3 inh -0.1, pPAFAH FP inh 0.2, PME-1 primary 4.5 and Fam108B counter 1.5.
For CCn1c(=O)n(CC)c2cc(N3CCCC3)c(NC(=O)c3ccc(C)cc3)cc21 the results were PAFAH2 FP inh 3.6, PAFAH1B2 inh 4.5, PAFAH1B3 inh 5.4, pPAFAH FP inh 14.9, PME-1 primary 2.0 and Fam108B counter 3.3.
O=C(CCl)N1c2ccccc2Oc2ccc3ccccc3c21 was read as PAFAH2 FP inh 30.3*, PAFAH1B2 inh 23.9 and PAFAH1B3 inh 29.6*.
`CC(=O)C(N=Nc1ccccc1)(Sc1nnc(-c2ccccc2)n1-c1ccccc1)C(=O)Nc1ccccc1` (centres undefined) gave PAFAH2 FP inh -10.0, PAFAH1B2 inh 26.3*, PAFAH1B3 inh -5.3, pPAFAH FP inh -0.2, PME-1 primary -12.0 and Fam108B counter -9.6.
O=C(COC(=O)Cc1ccccc1[N+](=O)[O-])NCc1ccccc1Cl was read as PAFAH2 FP inh 5.5, PAFAH1B2 inh 3.1, PAFAH1B3 inh 8.6, pPAFAH FP inh -2.4, PME-1 primary -4.6 and Fam108B counter 0.3.
`O=C(COC(=O)Cc1ccc(S(=O)(=O)N2CCOCC2)s1)Nc1ccc(F)cc1F` gave PAFAH2 FP inh -6.6, PAFAH1B2 inh 3.7, PAFAH1B3 inh 7.1 and pPAFAH FP inh 14.3.
Screening Oc1ccc(-c2c(-c3ccsc3)sc3ccccc23)cc1 returned PAFAH2 FP inh 0.9, PAFAH1B2 inh 2.0, PAFAH1B3 inh 2.4, pPAFAH FP inh 29.1*, PME-1 primary -8.0 and Fam108B counter -3.0.
CCC(=O)c1ccc(OCC(=O)OCC(=O)c2cc(C)n(C)c2C)cc1 was read as PAFAH2 FP inh 1.5, PAFAH1B2 inh 6.5, PAFAH1B3 inh 6.5, pPAFAH FP inh 10.8, PME-1 primary 4.7 and Fam108B counter 4.2.
`CC(=O)Nc1ccc(S(=O)(=O)NCCSCc2ccc(Cl)cc2Cl)cc1` gave PAFAH2 FP inh -7.8, PAFAH1B2 inh 39.2*, PAFAH1B3 inh 6.9, pPAFAH FP inh 16.2, PME-1 primary -12.9 and Fam108B counter 1.7.
CCOC(=O)c1ccc(NC(=O)Nc2ccc3c4c(cccc24)C(=O)N3CC)cc1 was read as PAFAH2 FP inh -16.8, PAFAH1B2 inh 0.8, PAFAH1B3 inh -7.0, pPAFAH FP inh 4.4, PME-1 primary 27.7* and Fam108B counter -4.3.
Screening O=C1CSC(c2cccc([N+](=O)[O-])c2)N1C1CC2CCC1C2 (centres undefined) returned PAFAH2 FP inh 2.5, PAFAH1B2 inh 24.2*, PAFAH1B3 inh -1.6, pPAFAH FP inh 0.4, PME-1 primary 3.5 and Fam108B counter -6.9.
For O=C(COc1ccccc1Cl)Nc1ccc(N2CCCC2)cc1 the results were PAFAH2 FP inh 2.6, PAFAH1B2 inh -2.1, PAFAH1B3 inh 3.3, pPAFAH FP inh 57.8*, PME-1 primary 1.0 and Fam108B counter -1.1.
Screening CC(C)(C)OC(=O)NCCCC[C@H](NC(=O)c1[nH]cnc1C(=O)Nc1ccccc1)C(=O)OC(C)(C)C returned PAFAH2 FP inh -4.5, PAFAH1B2 inh 0.6, PAFAH1B3 inh -3.0, pPAFAH FP inh 12.1, PME-1 primary -15.1 and Fam108B counter -16.9.
Screening Oc1ccc(/C=N/Nc2ccc(C(F)(F)F)cn2)c(O)c1 returned PAFAH2 FP inh 3.8, PAFAH1B2 inh 4.6, PAFAH1B3 inh 18.8, pPAFAH FP inh 19.5, PME-1 primary 36.9* and Fam108B counter 7.8.
Screening N#C/C(=C\c1c(N2CCCCC2)nc2ccccn2c1=O)S(=O)(=O)c1ccccc1 returned PAFAH2 FP inh 14.4, PAFAH1B2 inh 5.5, PAFAH1B3 inh -1.5, pPAFAH FP inh 3.3, PME-1 primary 8.6 and Fam108B counter -2.8.
`Cc1cc(S(=O)(=O)N2CCOCC2)ccc1OCC(=O)Nc1ccccc1F` gave PAFAH2 FP inh -12.6, PAFAH1B2 inh 3.3, PAFAH1B3 inh 0.9, pPAFAH FP inh -0.6, PME-1 primary 2.0 and Fam108B counter -3.1.
For CC(C)C(=O)Nc1nc2cc3c(cc2s1)OCO3 the results were PAFAH2 FP inh 3.8, PAFAH1B2 inh -0.8, PAFAH1B3 inh -2.2, pPAFAH FP inh 3.8, PME-1 primary -4.4 and Fam108B counter -2.6.
`Cc1cc(C)c([N+](=O)[O-])cc1-c1ccc(/C=N/c2c(-c3ccco3)nc3ccccn23)o1` gave PAFAH2 FP inh 17.3, PAFAH1B2 inh 5.3, PAFAH1B3 inh 7.9, pPAFAH FP inh 32.3*, PME-1 primary 7.3 and Fam108B counter 4.6.
`O=C(c1ccco1)N1CCN(C(=O)C2CC(=O)N(c3ccc(Cl)cc3)C2)CC1` (centres undefined) gave PAFAH2 FP inh -1.4, PAFAH1B2 inh 1.8, PAFAH1B3 inh 0.6, pPAFAH FP inh 3.0, PME-1 primary -0.9 and Fam108B counter 0.3.
For O=C(O)c1ccccc1-c1nc(-c2ccccc2)c(-c2ccccc2)[nH]1 the results were PAFAH2 FP inh 4.1, PAFAH1B2 inh 11.2, PAFAH1B3 inh 3.3, pPAFAH FP inh 5.3, PME-1 primary -0.9 and Fam108B counter -2.7.
